Screens: PubChem, National Center for Advancing Translational Sciences (NCATS)
PI5P4Ka inh: qHTS for Inhibitors of phosphatidylinositol 5-phosphate 4-kinase (PI5P4K); Phosphatidylinositol 5-phosphate 4-kinase type-2 alpha (Homo sapiens), P48426; PI5P4Kalpha enzyme, ADP-Glo luminescence, 60 min; active compounds read low; max response, %; 330,000 compounds, 1.2% hits; active = max response of -50% or lower; inconclusive = between -30% and -50%; inactive = -30% or higher; also: value at the top dose of about 77 µM; % is scaled to controls: 0 for no effect and ±100 for the full control effect
Target sequence (P48426 whole entry, looked up): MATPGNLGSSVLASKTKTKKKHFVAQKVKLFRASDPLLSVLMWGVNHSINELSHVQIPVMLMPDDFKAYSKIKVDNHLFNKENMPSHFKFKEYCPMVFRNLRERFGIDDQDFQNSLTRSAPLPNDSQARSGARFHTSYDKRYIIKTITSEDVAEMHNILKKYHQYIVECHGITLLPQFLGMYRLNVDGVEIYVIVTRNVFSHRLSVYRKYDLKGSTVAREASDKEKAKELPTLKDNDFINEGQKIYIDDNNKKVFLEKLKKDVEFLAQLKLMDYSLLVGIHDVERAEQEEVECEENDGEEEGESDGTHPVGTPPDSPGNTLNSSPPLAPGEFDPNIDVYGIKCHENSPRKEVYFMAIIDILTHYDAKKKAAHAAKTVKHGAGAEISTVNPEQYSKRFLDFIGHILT
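ADP-Glo luminescence end-point read after a 60 min room-temperature kinase reaction of PI5P4Kalpha plus substrate, initiated with ATP at 5 microM final. Buffer: 0.038 M HEPES pH 7.4, EGTA, 0.1% CHAPS, 5% DMSO.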
POLI inh: qHTS for Inhibitors of Polymerase Iota. Potency, µM (top dose mostly 115 µM), for inactives: at the highest dose activity, negative = inhibition, usual class: inhibitors. AID 588590, 2011. Pol iota fluorescent replication assay, 10 min. DNA polymerase iota (Homo sapiens), Q9UNA4. 390,000 compounds, 1% hits; also: potency is read from the fitted curve at half-maximal effect
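Fluorescent replication assay read twice, at 0 min and 10 min after adding 50 nM (final) substrate. Enzyme (10 nM) and compounds were first incubated 15 min at room temperature; enzyme-free buffer wells were negative controls.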
PI4K2A inh: qHTS for small molecular inhibitors of PI4K2A; Phosphatidylinositol 4-kinase type 2-alpha (Homo sapiens), Q9BTU6; purified PI4K2A, ADP-Glo luminescence, 1 h; active compounds read low; AID 1346378, 2018; activity change, negative = inhibition, % at 76.9 µM; 420,000 compounds, 0.13% hits; in the data active = activity change below about -50%; inconclusive = mostly about -30% to -49%;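 also: -100% = wells without enzyme as full effect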
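Compounds are screened against recombinant PI4K2A using PI as substrate and ATP, the latter dispensed at 300 microM. Reactions run one hour at ambient temperature before ADP-Glo detection; full inhibition defined by wells lacking enzyme.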
Pol kappa inh-1: qHTS for Inhibitors of Polymerase Kappa. DNA polymerase kappa (Homo sapiens), Q9UBT6. purified Pol kappa, fluorescent DNA synthesis assay, 10 min. Potency, µM (doses to about 107 µM), inactives show at the top dose activity, negative = inhibition, actives largely listed as inhibitors. 400,000 compounds, 0.53% hits. AID 588579, 2011; also: potency is read from the fitted curve at half-maximal effect; % is scaled to controls: 0 for no effect and ±100 for the full control effect
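Readout: fluorescence, taken kinetically at 0 and 10 min. Conditions: 10 nM Pol kappa, 15 min RT compound preincubation, 50 nM substrate final. Controls: enzyme-free buffer wells.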
POLB inh: qHTS Assay for Inhibitors of DNA Polymerase Beta | P06746 | Pol beta primer extension/strand displacement, fluorescence kinetic | Potency, µM (titrated, usually from 114 µM), for inactives: at the highest dose activity change, negative = inhibition, most hits filed as inhibitors | 340,000 compounds, 1.3% hits | AID 485314, 2010; also: potency is read from the fitted curve at half-maximal effect; % is scaled to controls: 0 for no effect and ±100 for the full control effect
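Reaction started by 50 nM substrate onto compound-treated Pol beta (10 nM, 15 min preincubation, room temperature); plates read at 0 min and 10 min. Normalized concentration-effect data fitted by four-parameter Hill equation.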
Pol eta inh-1: qHTS for Inhibitors of Polymerase Eta | DNA polymerase eta (Homo sapiens), Q9Y253 | 390,000 compounds, 1.2% hits | recombinant Pol eta, fluorescent DNA replication assay | AID 588591, 2011 | Potency, µM (doses to about 114 µM), for inactives: top-dose activity change, negative = inhibition, hits mostly inhibitors; also: potency is read from the fitted curve at half-maximal effect; % is scaled to controls: 0 for no effect and ±100 for the full control effect
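Fluorescent replication assay: 50 nM final substrate added after a 15 min room-temperature compound preincubation with 10 nM enzyme. Signal taken at 0 min and again at 10 min.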
TbPGK inh: qHTS for inhibitors of Phosphogylcerate Kinase: Hit Validation Screen. shares compounds with Pol kappa inh-1. TbPGK coupled GAPDH assay, Kinase-Glo luminescence. Potency, µM (titrated, usually from 57.5 µM), inactives show top-dose activity change, negative = inhibition, usual class: inhibitors. 500 compounds, 79% hits. AID 686980, 2013; also: potency is read from the fitted curve at half-maximal effect; % is scaled to controls: 0 for no effect and ±100 for the full control effect; nearly all actives have a fitted effect of over 65% in size
Pol iota confirm: qHTS for Inhibitors of Polymerase Iota: Confirmatory Assay for Cherry-picked Compounds | Pol iota primer extension, TAMRA/BHQ fluorescence | AID 720496, 2013 | Potency, µM, actives largely listed as inhibitors | shares compounds with Pol kappa inh-1 | 1,500 compounds, 77% hits; also: potency is read from the fitted curve at half-maximal effect
Pol kappa inh-2: qHTS for Inhibitors of Polymerase Kappa: Confirmatory Assay for Cherry-picked Compounds. shares compounds with Pol eta inh-1. Potency, µM, most hits filed as inhibitors. 920 compounds, 76% hits. purified Pol-kappa, fluorescent strand-displacement substrate; also: potency is read from the fitted curve at half-maximal effect
Pol eta inh-2: qHTS for Inhibitors of Polymerase Eta: Confirmatory Assay for Cherry-picked Compounds. Potency, µM, actives largely listed as inhibitors. 2,600 compounds, 64% hits. AID 720502, 2013. shares compounds with Pol eta inh-1. Pol eta primer extension, TAMRA/BHQ fluorescence, 10 min; also: potency is read from the fitted curve at half-maximal effect
Active calls of the source: *; ? = inconclusive; · = no result given; [ ] = another dose, or the depositor's remark. The list is not random: actives were taken first. Their share in the collection is about 2.8%. Unless noted, calls follow the shape of the dose curve; as a rule, active = well fitted curve in the direction sought with a large enough effect; inconclusive = small, poorly fitted or top-dose-only effect, or another doubt; inactive = no such curve, though single readings can be large; an effect the other way counts as inactive or inconclusive.

SMILES | PI5P4Ka inh | POLI inh | PI4K2A inh | Pol kappa inh-1 | POLB inh | Pol eta inh-1 | Pol iota confirm | Pol eta inh-2 | others
Cn1cccc1-c1cc(C(=O)N/N=C/c2ccc([N+](=O)[O-])cc2)[nH]n1 | -1 | 20% | -2 | -7% | 11% | 3% | · | ·
CC(C)(CS(=O)(=O)[O-])NC(=O)CC[N+](C)(C)CCO | ? | 1.4µM* | -21 | 22µM* | 2µM* | 0.79µM* | · | 8.5* | TbPGK inh=3.3µM*
COc1cc(Cl)c(C)cc1NC(=O)CSc1ncc(S(=O)(=O)c2ccc(C(C)(C)C)cc2)c(=O)[nH]1 | · | ? | -27 | ? | 10µM* | 10µM* | 21* | 30* | TbPGK inh=21µM*
Cc1c(C)n(C(=O)CSc2nc3ccccc3[nH]2)c2ccccc12 | -10 | ? | 3 | ? | 8.9µM* | ? | ? | 38*
COCCn1c(SC(C)C(=O)NCC2CCCO2)nc2sc3c(c2c1=O)CCC3 (stereo not drawn) | -18 | ? | -1 | -2% | · | ? | · | ?
O=C(O)CCN1C(=O)/C(=C/c2cn(-c3ccccc3)nc2-c2cccs2)SC1=S | -3 | 32µM* | -1 | 89µM* | -16% | 35µM* | 19* | 43*
CC(=O)Nc1ccc(N=Cc2c(O)c(C(=O)Nc3ccccc3)cc3ccccc23)cc1 | -14 | 7% | -5 | 5% | ? | ? | 30* | 76* | Pol kappa inh-2=75*
COc1ccc(CN(C(=O)/C=C/c2ccco2)C2CCS(=O)(=O)C2)cc1 (stereo not drawn) | ? | 18µM* | -10 | ? | 20µM* | 50µM* | 53* | 85*
Nc1ccc(S(=O)(=O)Nc2nccs2)cc1N=Nc1ccccc1[N+](=O)[O-] | -103* | 7.1µM* | -7 | 28µM* | · | 3.2µM* | 75* | 19* | Pol kappa inh-2=?
COc1ccccc1NC(=O)COC(=O)c1cc2c(s1)CCC2 | ? | 32µM* | -4 | ? | · | 20µM* | 75* | 76* | Pol kappa inh-2=?
COc1cc(OC)c(/C=C/c2cc3c4ccccc4ccc3[n+](C)c2)c(OC)c1 | · | 2% | · | 0% | · | · | · | ·
Cc1cccc(C(=O)NNC(=S)NC(=O)c2ccccc2)c1 | -2 | 118% | -7 | -12% | · | 2% | · | ·
CC(=O)N1CCc2cc(S(=O)(=O)NCCC(=O)N(C)Cc3ccccc3F)ccc21 | · | · | 2 | · | · | · | · | ·
CN(C)c1ccc(N=Nc2ccc(C(=O)O)cc2)cc1 | ? | 11µM* | -8 | 32µM* | 10µM* | 3.5µM* | 21* | 4.3*
C/C(=N\NC(=O)c1ccccc1O)C1C(=O)c2ccccc2C1=O | -3 | 27% | -1 | -5% | -22% | -13% | · | ·
CCNc1ncc2nc(CCc3ccccc3)c(=O)n(CCC#N)c2n1 | · | · | · | -2%[60.1 µM] | · | · | · | ·
O=C(O)c1cccc(-n2cccc2/C=N/O)c1 | ? | 11µM* | -3 | 35µM* | 13µM* | 3.2µM* | 19* | 30*
O=C1c2cccc(NCCCNCCO)c2C(=O)c2cccc(NCCCNCCO)c21 | 0 | 45µM* | -23 | 32µM* | · | 4.5µM* | 19* | 38* | Pol kappa inh-2=17*
CCOc1cc(CNC(=O)C2COc3ccccc3C2)cc(OCC)c1OCC (stereo not drawn) | · | -10% | 0 | 0%[60.1 µM] | 12% | -5% | · | ·
O=C(CSc1n[nH]c(=O)[nH]c1=O)Nc1ccc2c(c1)C(=O)c1ccccc1C2=O | -59* | ? | -17 | -42% | 2.8µM* | 8.9µM* | 27* | 19* | TbPGK inh=3.3µM*;Pol kappa inh-2=24*
COc1ccc(-c2cnnc(N/N=C/c3ccc(O)cc3)n2)cc1 | -10 | 45% | 0 | -5% | -8% | -10% | · | ·
CCOC(=O)c1cccc(NC(=O)c2cc3cc4cc(OC)ccc4nc3s2)c1 | · | 257% | 0 | -21% | ? | ? | ? | ? | Pol kappa inh-2=19*
N#C/C(=C\c1ccc(-c2ccc(C(=O)O)cc2)o1)C(=O)Nc1ccc(F)cc1 | -29 | 10µM* | -7 | 56µM* | ? | 5.6µM* | 27* | 27*
O=c1[nH]c(Nc2ccccc2Cl)cc2ccccc12 | 2 | 1% | -29 | -8% | · | -14% | · | ·
CC[N+]1(CC(=O)c2ccc(OC)cc2)CCCCC1 | · | 34% | · | 1% | · | · | · | ·
SMILES | PI5P4Ka inh | POLI inh | PI4K2A inh | Pol kappa inh-1 | POLB inh | Pol eta inh-1 | Pol iota confirm | Pol eta inh-2 | others
COc1ccc(C(NC(=O)C2CCN(CCOc3ccc(Cl)cc3Cl)CC2)c2ccccn2)cc1 (stereo not drawn) | -5 | · | -5 | · | · | · | · | ·
COC(=O)C1(Cc2ccc(O)cc2)OC(=O)C(O)=C1c1ccc(O)cc1 (stereo not drawn) | ? | 13µM* | -3 | ? | 20µM* | 11µM* | 42* | 27*
O=C1CCCC(O)=C1N=Nc1ccc(C(=O)O)cc1 | ? | 6.3µM* | ? | 20µM* | 2.8µM* | 3.2µM* | 6* | 4.8* | TbPGK inh=9.2µM*
O=c1c2sc3ccccc3c2n(Cc2cccc(F)c2)c(=O)n1CCc1ccccc1 | · | 5% | -2 | -5% | -1% | -2% | · | ·
O=[N+]([O-])c1cccc(S(=O)(=O)Nc2ccc(-c3ccc(N4CCCC4)nn3)cc2)c1 | -1 | 39% | -1 | -15% | · | -11% | · | ·
O=C(NN=C1CCCC1)c1cccc(O)c1 | 0 | 14% | -1 | -5% | 22% | 7% | · | ·
Nc1nccc(/C=C/c2c(F)cccc2Cl)n1 | 0 | 69% | 2 | -1% | 1% | -15% | · | ·
